# The panel holds about 83,000 compounds, 20% with a hit somewhere; the sample as a whole holds those more often.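 In brief: 96-well plates, 48 h treatment, single concentration, percent growth endpoint.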 A number with no mark means an inactive call. Activity calls are given as the source filed them. How the source made its calls: active means growth percent below 10; inactive means the rest.
# Tests used:
# Experiment in all cases: NCI-60 one-dose screen, 48 h (100 = growth as untreated, 0 = no growth, -100 = all killed)
# Details in all cases: 10 µM unless noted
# SN12C renal = tested on: SN12C renal
# UO-31 renal = tested on: UO-31 renal
# ACHN renal = tested on: ACHN renal
# CAKI-1 renal = tested on: CAKI-1 renal
# A498 renal = tested on: A498 renal
# CCRF-CEM leukemia = tested on: CCRF-CEM leukemia
# MOLT-4 leukemia = tested on: MOLT-4 leukemia
# EKVX NSCLC = tested on: EKVX NSCLC
# TK-10 renal = tested on: TK-10 renal
Structure (SMILES),growth (SN12C renal),growth (UO-31 renal),growth (ACHN renal),growth (CAKI-1 renal),growth (A498 renal),growth (CCRF-CEM leukemia),growth (MOLT-4 leukemia),growth (EKVX NSCLC),growth (TK-10 renal)
COc1cc(/C=C/c2cc(/C=C/c3ccc(O)c(OC)c3)n(C(=O)Cc3ccccc3)n2)ccc1O,9.07% (active),-9.97% (active),5.4% (active),20.9%,-9.09% (active),0.172% (active),1.08% (active),,
CC(=O)Nc1c(Cl)cc2c(c1Cl)Cc1cc([N+](=O)[O-])ccc1-2,97.1%,86.3%,79.5%,,88.8%,57.2%,85%,42.2%,
Nc1c(C(=O)Nc2cccc(Cl)c2)sc2nc3c(cc12)C(O)CCC3 (configuration not stated),35.5%,41.9%,43.3%,37%,-10.6% (active),15.7%,16.3%,,
COc1ccc(-c2cc(-c3cccnc3)nc(S(=O)(=O)CC(=O)Nc3ccc(C)cc3)c2C#N)cc1OC,97.2%,59.8%,98.3%,91.2%,57.3%,100%,75.2%,,
O=C(CSc1nnc(-c2cc(-c3ccccc3)nc3ccccc23)o1)c1ccc(Br)cc1,98%,83.1%,107%,91.2%,102%,105%,104%,107%,
COc1cccc(/C=C2\Cc3ccccc3C2=O)c1,98.8%,90.7%,,96.9%,,,93.3%,,103%
COc1cc(C(=O)c2cc3c(cc2C)OCO3)cc(OC)c1OC,32.4%,44.8%,,13.5%,-2.13% (active),,23.1%,,62.8%
